Assay results published in PubChem BioAssay (EPA / NIEHS).
Results filed as inconclusive are left out. Active and inactive are the calls of the source. How the source made its calls: active means hit-call score of the fitted dose curve at least 0.9, where 1 is the maximum; inconclusive means response in the unintended direction; inactive means score below 0.9.

Columns and labels:
[1] = Tanguay_ZF_120hpf_EYE_legacy: (Legacy) Oregon State University Tanguay Lab 120 Hour Post-fertilization zebrafish Assay for Eye Malformation (AID 2283636);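 further: binary presence or absence of eye malformation scored by brightfield in 120 hpf larvae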
How it was run: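 Dechorionated wild-type Tropical 5D zebrafish embryos were exposed statically from 6 hpf, one per well, to 120 hpf at 28C in sealed, foil-covered plates with 0.64% DMSO. Eye malformation was scored present/absent by brightfield microscopy against DMSO controls.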

[2] = Tanguay_ZF_120hpf_SNOU_legacy: (Legacy) Oregon State University Tanguay Lab 120 Hour Post-fertilization zebrafish Assay for Snout Malformation (AID 2283637)
How it was run: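 Tropical 5D wild-type zebrafish embryos, dechorionated with pronase at 4 hpf, were exposed singly from 6 hpf to 120 hpf statically at 28C in 0.64% DMSO. Snout malformation was scored present/absent by brightfield microscopy, fitted against DMSO.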

[3] = Tanguay_ZF_120hpf_JAW_legacy: (Legacy) Oregon State University Tanguay Lab 120 Hour Post-fertilization zebrafish Assay for Jaw Malformation (AID 2283638)
How it was run: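 Wild-type 5D embryos, chorion removed at 4 hpf, dosed singly from 6 hpf; 28C static, sealed, foil-covered, to 120 hpf. Endpoint: jaw defect yes/no (brightfield); mortality excludes scoring.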

[4] = Tanguay_ZF_120hpf_OTIC_legacy: (Legacy) Oregon State University Tanguay Lab 120 Hour Post-fertilization zebrafish Assay for Otic Vesicle Malformation (AID 2283639)
How it was run: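 Tropical 5D wild-type zebrafish embryos statically exposed in 0.64% DMSO at 28C until 120 hpf; 5uM trimethyltin chloride as positive control. Otic vesicle malformation scored present/absent by brightfield; dead embryos not scored; gain fitted versus DMSO.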

[5] = Tanguay_ZF_120hpf_BRAI_legacy: (Legacy) Oregon State University Tanguay Lab 120 Hour Post-fertilization zebrafish Assay for Brain Malformation (AID 2283641)
How it was run: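 Static exposure of staged wild-type embryos until 120 hpf, kept at 28C with light excluded and final DMSO of 0.64% (vol/vol). Presence or absence of brain malformation was noted under brightfield; mortality precluded scoring.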

[6] = Tanguay_ZF_120hpf_SOMI_legacy: (Legacy) Oregon State University Tanguay Lab 120 Hour Post-fertilization zebrafish Assay for Somite Malformation (AID 2283647)
How it was run: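 Somitogenesis defects are recorded as binary calls in whole larvae at 120 hpf after continuous static chemical exposure starting at 6 hpf in dechorionated 5D embryos. DMSO serves as negative control and baseline.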

[7] = Tanguay_ZF_120hpf_PFIN_legacy: (Legacy) Oregon State University Tanguay Lab 120 Hour Post-fertilization zebrafish Assay for Pectoral Fin Malformation (AID 2283648);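 further: each larva judged yes or no for fin defect by brightfield with dead larvae skipped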
How it was run: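 Tropical 5D wild-type embryos, dechorionated with pronase at 4 hpf, were placed singly in wells at 6 hpf and statically exposed until 120 hpf at 28C, sealed and dark, with 0.64% (vol/vol) final DMSO; pectoral fin malformation scored present/absent.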

[8] = Tanguay_ZF_120hpf_CFIN_legacy: (Legacy) Oregon State University Tanguay Lab 120 Hour Post-fertilization zebrafish Assay for Caudal Fin Malformation (AID 2283649)
How it was run: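 Single dechorionated 5D wild-type embryos are dosed at 6 hpf (final DMSO 0.64%) and held statically at 28C. Caudal fin malformation is recorded as present or absent at 120 hpf under brightfield, excluding dead embryos.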

[9] = Tanguay_ZF_120hpf_PIG_legacy: (Legacy) Oregon State University Tanguay Lab 120 Hour Post-fertilization zebrafish Assay for Pigmentation Malformation (AID 2283650)
How it was run: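 Tropical 5D wild-type zebrafish embryos, dechorionated with pronase at 4 hpf, were exposed singly from 6 hpf to 120 hpf statically at 28C in sealed, dark plates with 0.64% DMSO; pigmentation scored present/absent by brightfield microscopy, fitted against DMSO.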

[10] = Tanguay_ZF_120hpf_CIRC_legacy: (Legacy) Oregon State University Tanguay Lab 120 Hour Post-fertilization zebrafish Assay for Circulatory Malformation (AID 2283651)
How it was run: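 Dechorionated wild-type 5D zebrafish embryos, one per well, statically exposed from 6 to 120 hpf at 28C with 0.64% DMSO; circulatory malformation scored present/absent by brightfield microscopy at 120 hpf, dead embryos excluded.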

[11] = Tanguay_ZF_120hpf_SWIM_legacy: (Legacy) Oregon State University Tanguay Lab 120 Hour Post-fertilization zebrafish Assay for Swim Bladder Malformation (AID 2283654);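 further: swim bladder malformation in each larva scored yes or no under brightfield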
How it was run: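 Dechorionated Tropical 5D wild-type embryos, placed singly from 6 hpf, were statically exposed at 28C to 120 hpf with 0.64% DMSO final; swim bladder malformation was scored present/absent by brightfield microscopy, gain of signal relative to DMSO controls.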

[12] = Tanguay_ZF_120hpf_NC_legacy: (Legacy) Oregon State University Tanguay Lab 120 Hour Post-fertilization zebrafish Assay for Notochord and Tail Malformation (AID 2283656)
How it was run: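 Dechorionated Tropical 5D wild-type zebrafish embryos, one per well from 6 hpf, statically exposed to 120 hpf at 28C in 0.64% DMSO final. Notochord distortion scored present/absent by brightfield; dead embryos excluded.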

[13] = test system: Thyroperoxidase (TPO), gene 54314; assay: CCTE_Simmons_AUR_rTPO: CCTE's Amplex UltraRed Assay for Thyroperoxidase (TPO) Inhibition, Simmons Lab (AID 2283662);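 further: potency for loss of signal meaning inhibition of peroxidase activity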
How it was run: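 Rat thyroid microsomes (5 ug protein) with 25 uM Amplex UltraRed and 300 uM H2O2 in 200 mM phosphate buffer, 30 min at 37C in dark; fluorescence 544/590 nm. Eight concentrations, 5 nM–87.5 uM final, 0.5% DMSO, triplicate biological replicates.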

[14] = Tanguay_ZF_120hpf_AXIS_legacy: (Legacy) Oregon State University Tanguay Lab 120 Hour Post-fertilization zebrafish Assay for Body Axis Malformation (AID 2283635);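 on AC50: potency for an increased fraction of larvae scored with body axis malformation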
How it was run: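 Each dechorionated embryo was exposed alone from 6 hpf, with DMSO at 0.64% (vol/vol) and trimethyltin chloride 5 uM as positive control. Axis malformation was recorded at 120 hpf unless the embryo had died.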

[15] = Tanguay_ZF_120hpf_TRUN_legacy: (Legacy) Oregon State University Tanguay Lab 120 Hour Post-fertilization zebrafish Assay for Truncated Body (AID 2283655)
How it was run: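 Single dechorionated zebrafish embryos received test chemical from 6 hpf in 0.64% DMSO, kept at 28C. At 120 hpf, brightfield inspection noted any truncated body.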

[16] = Tanguay_ZF_120hpf_PE_legacy: (Legacy) Oregon State University Tanguay Lab 120 Hour Post-fertilization zebrafish Assay for Pericardial Edema (AID 2283640)
How it was run: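 Zebrafish larvae are exposed from early development to 120 hpf at 28C, with 0.64% DMSO final. Each surviving larva receives a yes/no pericardial edema call by brightfield imaging, analysed relative to the DMSO baseline.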

Measured: AC50

Cc1ccc(N)cc1O
active: [13] 1180 nM
not listed: [14] | [15] | [16]
inactive: all other assays above

Cn1cnc([N+](=O)[O-])c1Sc1ncnc2nc[nH]c12
active: [13] 30400 nM
not listed: [1] | [5] | [7] | [9] | [11] | [16]
inactive: all other assays above

On1ccccc1=S
active: [14] 35.4 nM | [2] 206 nM | [11] 61.5 nM | [12] 561 nM | [13] 17500 nM
not listed: [1] | [16]
inactive: all other assays above

O=C1CCCCCN1
not listed: [1] | [7] | [13] | [14] | [16]
inactive: all other assays above

CC(=O)c1ccc2c(c1)[C@H](NC(=O)c1ccc(F)cc1)[C@@H](O)C(C)(C)O2
not listed: [1] | [12] | [13] | [16]
inactive: all other assays above

CC1(C)C(=O)N(Br)C(=O)N1Br
not listed: [4] | [13] | [15] | [16]
inactive: all other assays above

COC(=O)CC(=O)OC
not listed: [1] | [8] | [9] | [13] | [16]
inactive: all other assays above

COc1ccc(/C=C/S(=O)(=O)NC(=O)c2ccc(C)cc2Cl)cc1
not listed: [1] | [9] | [13] | [14] | [16]
inactive: all other assays above

CN(C)c1ccc(N=NS(=O)(=O)O)cc1
active: [13] 21700 nM
not listed: [1] | [5] | [7] | [8]
inactive: all other assays above

O=C(O)CC(O)C(=O)O (centres undefined)
not listed: [4] | [13] | [16]
inactive: all other assays above
